PI5P4Ka inh: blocks human PI5P4K alpha kinase activity. max response, %. AID 652105. actives 1.2% (n = 330,000). PI5P4Kalpha enzyme, ADP-Glo luminescence, 60 min; hits give low values. P48426; active means max response of -50% or lower; inconclusive means between -30% and -50%; inactive means -30% or higher; further: value at the top dose of about 77 µM
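qHTS, 1536-well: enzyme/substrate mix, compound by pin tool, 5 microM ATP final; RT 60 min; ADP-Glo reagents 1 (45 min) then 2 (30 min); luminescence.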
JMJD2A Tudor: inhibitors of human JMJD2A Tudor domain | O75164 | AlphaScreen JMJD2A-Tudor / H3K4me3 peptide binding | Potency, µM (series often up to 114 µM), hits mostly inhibitors | actives 4.4% (n = 390,000) | AID 504339; further: nearly all actives have a fitted effect of over 50% in size
PLK1 PBD block: inhibitors of human PLK1 polo-box domain binding; P53350; Plk1 PBD binding of FITC phosphopeptide, fluorescence polarization; Potency, µM, actives largely listed as inhibitors; actives 2.8% (n = 360,000); further: series mostly up to about 57 µM; nearly all actives have a fitted effect of over 65% in size
Target sequence (P53350 whole entry, looked up, the tested form may be a part): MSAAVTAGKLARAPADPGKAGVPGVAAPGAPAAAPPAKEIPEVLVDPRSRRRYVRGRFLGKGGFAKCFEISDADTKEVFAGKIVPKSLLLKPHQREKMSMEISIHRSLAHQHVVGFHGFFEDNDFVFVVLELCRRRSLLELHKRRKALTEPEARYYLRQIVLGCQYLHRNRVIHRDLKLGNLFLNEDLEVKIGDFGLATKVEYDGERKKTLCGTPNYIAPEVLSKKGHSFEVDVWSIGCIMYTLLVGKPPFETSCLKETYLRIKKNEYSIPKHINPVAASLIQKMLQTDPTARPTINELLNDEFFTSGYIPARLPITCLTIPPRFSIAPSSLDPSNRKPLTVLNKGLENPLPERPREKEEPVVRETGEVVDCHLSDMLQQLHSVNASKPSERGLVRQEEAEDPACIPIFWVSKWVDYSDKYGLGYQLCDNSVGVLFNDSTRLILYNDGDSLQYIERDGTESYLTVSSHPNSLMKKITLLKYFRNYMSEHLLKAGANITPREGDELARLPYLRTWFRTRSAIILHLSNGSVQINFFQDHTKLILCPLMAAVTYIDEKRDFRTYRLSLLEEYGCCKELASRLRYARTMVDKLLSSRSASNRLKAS
G9a inh: inhibitors of human histone lysine methyltransferase G9a. G9a H3K9 monomethylation, AlphaScreen, 2 h. Q96KQ7. Potency, µM (series often up to 102 µM), hits mostly inhibitors. actives 8.8% (n = 350,000); further: nearly all actives have a fitted effect of over 75% in size
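G9a (20 nM) was preincubated 15 min with compound, then reacted 2 h at room temperature with 500 nM biotin-H3K9 peptide and 20 µM SAM. Monomethyl-H3K9 detected by AlphaScreen using anti-H3K9me1 antibody.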
HP1b binding inh: blocks HP1-beta chromodomain binding to methylated histone tails | P83916 | AlphaScreen HP1-beta / biotin-H3K9me3 peptide binding | Potency, µM (titrated, usually from 114 µM), most hits filed as inhibitors | actives 0.56% (n = 390,000) | AID 540317; further: nearly all actives have a fitted effect of over 70% in size
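AlphaScreen: HP1-beta (50 nM) preformed 30 min with biotin-H3(1-18)K9me3 peptide (50 nM) in PBS pH 7.4, 0.01% Tween-20. Compound added for 30 min at RT, then streptavidin donor/nickel chelate acceptor beads (10 ug/mL) for 30 min.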
BAZ2B block: blocks human BAZ2B; AlphaScreen BAZ2B-H3K14Ac peptide displacement; AID 504333; Potency, µM (doses to about 114 µM), actives largely listed as inhibitors; actives 4.4% (n = 360,000); Q9UIF8; further: nearly all actives have a fitted effect of over 60% in size
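Complex of BAZ2B and biotin-H3K14Ac (50 nM apiece) forms over 30 min at RT, then faces library compounds up to 110 uM for another 30 min; AlphaScreen beads added, 20 min dark incubation, luminescence read.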
A number is an active result; n = inactive; u = inconclusive; x = no result shown; [ ] = another dose, or the depositor's remark. Rows were chosen to be rich in hits. Some 12% of all compounds tested hit in one or more screens of this group. Unless noted, the call rests on the fitted dose curve; in most records, active means well fitted curve in the direction sought with a large enough effect; inconclusive means small, poorly fitted or top-dose-only effect, or another doubt; inactive means no such curve, though single readings can be large; an effect the other way counts as inactive or inconclusive.

SMILES	PI5P4Ka inh	JMJD2A Tudor	PLK1 PBD block	G9a inh	HP1b binding inh	BAZ2B block
O=C(CNc1ccc2ccccc2c1)NNC1=NCCC1	n	n	n	u	n	u
COc1ccc(NC(=O)c2cccc3cccnc23)cc1S(N)(=O)=O	n	n	n	u	n	n
CC(C)N(C(=O)Cn1cc(S(=O)(=O)Cc2ccc(C(F)(F)F)cc2)c2ccccc21)C(C)C	x	n	x	n	n	n
Cc1ccc(-n2c(Cc3cccn3C)nnc2SCC(=O)NC2CCCCC2)cc1	x	n	n	n[2.33 µM]	n	u
COC(=O)/C=C1\OC(c2ccccc2)=CC1=O	x	x	x	4µM	x	u
COc1cc2c(cc1OC)CN(CC(=O)Nc1ccc(C)c(S(=O)(=O)N3CCOCC3)c1)CC2	n	n	n	x	n	u
O=C(c1csnn1)N1CCC2(CCCN(c3ccccn3)C2)CC1	x	x	x	n[12.7 µM]	x	x
COc1ccc(N2CCN(C(=O)CCc3c[nH]c4ccccc34)CC2)cc1	n	n[11.4 µM]	n	56µM	n	u
COc1ccc(NS(=O)(=O)c2cc(NC(=O)C3CCCO3)ccc2N2CCCCC2)cc1 (stereo unspecified)	n	n[11.4 µM]	n	40µM	n	n
S=c1[nH]nc(-c2cccnc2)n1/N=C/c1ccco1	n	25µM	n	x	n	u
CN(CCC#N)C(=S)NC(=O)c1ccc(S(=O)(=O)N2CCOCC2)cc1	u	n	u	11.2µM	n	n
CCS(=O)(=O)c1cc([N+](=O)[O-])c(Sc2ccccc2NC(C)=O)s1	u	20µM	u	1.1µM	n	n
CSC(=S)NN=C(C)c1cccc(C)n1	n	5µM	n	x	n	x
Cc1cccc(N2C(=O)/C(=C\c3ccc(OC(F)F)cc3)c3ccccc3C2=O)c1	n	u	2.4µM	n	n	u
CCCCOC(=O)c1ccc(NC(=O)c2ccc3c(c2)CCN3S(C)(=O)=O)cc1	x	n	x	n	n	n
CCc1cccc(NS(=O)(=O)c2ccc3c(c2)N(C)CCO3)c1	n	31.6µM	23.8µM	u	n	u
COC(=O)Nc1ccc2c(c1)Nc1ccccc1CC2	n	u	n	n[0.501 µM]	n	u
Cc1cc2c(s1)c1cnn(Cc3c(F)c(F)c(C)c(F)c3F)c(=O)c1n2C	x	n	x	x	x	x
O=C(NC1CCCCC1)C(c1ccccc1)n1c(=O)c(-c2cc3ccccc3[nH]2)nc2ccccc21 (stereo unspecified)	n	x	n	x	x	x
O=C(OCC#CCSc1nnc(-c2cccc3ccccc23)o1)c1ccc(Cl)c(C(F)(F)F)c1	x	n	x	x	x	x
Cc1cc(=O)[nH]c(SCC(=O)Nc2c(C)n(C)n(-c3ccccc3)c2=O)c1C#N	n	n	n	n[12.7 µM]	n	n
COCCN1Cc2c(sc(C)c2C)N(C(=O)c2ccccc2)C1	n	n	n	n[2.33 µM]	n	n
CCOC(=O)c1cnc2ccc(C)cc2c1NCCO	n	n	n	n	n	n
S=C1NCN(Cc2ccccc2)CN1	n	n	n	u	n	n
CCOc1ccc(NC(=O)c2sc3nc(N4CCOCC4)c4c(c3c2N)CC(C)(C)OC4)cc1	n	n	n	79.4µM	n	n
SMILES	PI5P4Ka inh	JMJD2A Tudor	PLK1 PBD block	G9a inh	HP1b binding inh	BAZ2B block
O=[N+]([O-])c1cc(-n2cnnn2)ccc1N1CCC(Cc2ccccc2)CC1	x	10µM	n	n[0.501 µM]	n	28µM
COc1ccccc1C(c1nnnn1CCc1ccccc1)N1CCN(c2ccccc2)CC1 (stereo unspecified)	n	n	n	u	n	n
Fc1ccc(CN2CCC(Cc3ccccc3)CC2)cc1F	n	28.2µM	n	10µM	n	u
Cc1ccccc1C(=O)NNC1=NCCC1	x	1.6µM	n	2µM	n	u
CN1C/C(=C/c2ccsc2)C(=O)/C(=C/c2ccsc2)C1	n	u	n	u	n	u
C=C1CCN(C(C(=O)NCc2ccc(Cl)c(Cl)c2)C(C)C)S(=O)(=O)c2ccccc21 (stereo unspecified)	x	n	x	x	n	x
O=c1c2cn[nH]c2nc(SCc2ccccc2F)n1-c1ccc(Br)cc1	n	u	n	n	n	u
Cc1ccc(-c2nn3c(C)nnc3s2)cc1NC(=O)c1ccc(-c2ccc(Cl)cc2Cl)o1	x	63µM	n	n	n	u
O=C(NC(=S)NNC(=O)[C@H]1C[C@@H]1c1ccccc1)c1cccc(F)c1	n	n	n	16µM	n	n
CCc1ccc(NCc2cc3ccc(OC)cc3n(CC(=O)Nc3ccccc3C)c2=O)cc1	x	n	x	n	n	n
Cc1ccc(NS(=O)(=O)c2ccc3c(c2)N(C)CCO3)cc1	n	n	n	n[0.0925 µM]	n	u
CC1=C/C(=N\OS(=O)(=O)c2ccccc2)C(C)=CC1=O	n	u	n	20µM	n	35µM
COc1ccc(N2CCN(c3oc(-c4ccco4)nc3C#N)CC2)cc1	n	32µM	n	25µM	u	x
O=C(c1cccc(NS(=O)(=O)c2ccc(F)c(F)c2)c1)N1CCCCC1	n	n	n	u	n	n
COc1ccc(CCNC(=O)Cn2c(=O)n(-c3ccc(OC)c(OC)c3)c(=O)c3ccccc32)cc1OC	x	n	x	n	n	n
O=C(c1ccco1)N1CCN(C(=O)c2cnn(-c3ccc(Cl)cc3)c2C2CCNCC2)CC1	n	n	n	71µM	n	n
CCCCCCCn1ccc(=N)cc1	n	n	n	6.31µM	n	n
Oc1cccc(C(Nc2ccccn2)c2ccc3cccnc3c2O)c1Cl (stereo unspecified)	x	22µM	x	u	n	22µM
CC(C)CCOc1ccc(C(CC(N)=O)C(=O)O)cc1 (stereo unspecified)	n	n	n	n	n	n
Cc1ccc(C)c(S(=O)(=O)c2cn(Cc3ccccc3)c3cc(N4CCCC4)c(F)cc3c2=O)c1	x	n	x	n	n	n
COC(=O)N1C(=O)[C@](CC(C)C)(c2ccccc2)N1C(=O)OC	n	n	13µM	79µM	n	n
CN1CCC(C)(C(=O)Nc2cccc(Oc3ccccc3)c2)C1 (stereo unspecified)	n	x	n	x	x	x
COc1ccccc1/C=C1/C(=O)N(c2ccc([N+](=O)[O-])cc2)N=C1C	n	u	1.9µM	u	n	n

Screens as filed in PubChem.
